# Laboratory results taken from paper PMC5540273 (PLoS ONE, 2017).
# Read-outs that look alike come from different tables or passages of the source.
# Tests used:
# [1] = system: MAP3K15; details: concentration: 1 μM,replicates: in singlicate; n = 1
# [2] = system: MAP3K1; details: concentration: 1 μM,replicates: in singlicate; n = 1
# [3] = system: MAP3K2; details: concentration: 1 μM,replicates: in singlicate; n = 1
# [4] = system: MAP3K3; details: concentration: 1 μM,replicates: in singlicate; n = 1
# [5] = system: MAP3K4; details: concentration: 1 μM,replicates: in singlicate; n = 1
# [6] = system: MAP4K2; details: concentration: 1 μM,replicates: in singlicate; n = 1
# [7] = system: MAP4K3; details: concentration: 1 μM,replicates: in singlicate; n = 1
# [8] = system: MAP4K4; details: concentration: 1 μM,replicates: in singlicate; n = 1
# [9] = system: MAP4K5; details: concentration: 1 μM,replicates: in singlicate; n = 1
# [10] = system: MAPKAPK2; details: n = 1
# [11] = concentration: 1 μM,replicates: in singlicate
# 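Further: KINOMEscan kinase panel screen.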
Compound,%Inh [1],%Inh [2],%Inh [3],%Inh [4],%Inh [5],%Inh [6],%Inh [7],%Inh [8],%Inh [9],"%Inh [10, 11]",%Inh ([10]; 1 µM)
FC(F)(F)c1cc(Br)cc(Nc2nccc(-c3cnn4ncccc34)n2)c1 [GW810578],0%,3%,14%,29%,15%,41%,7%,0%,18%,0%,–
Cc1cccc(-c2nc(Nc3ccncc3)c3sccc3n2)n1 [GW869641],30%,37%,44%,28%,0%,50%,5%,37%,11%,0%,–
C[C@@H]1CNc2c(sc3ccc4nc(-c5ccncc5)ccc4c23)C(=O)N1,52%,0%,0%,5%,0%,70%,1%,0%,0%,–,97.1%
Cc1n[nH]c2cc(Nc3ccnc(Nc4cccc(CN5CCOCC5)c4)n3)ccc12 [GW682569],0%,29%,8%,0%,0%,5%,0%,10%,14%,0%,–
Cc1ccc(C(=O)Nc2ccc(Oc3ccc4nc(NC(=O)C5CC5)cn4c3)c(F)c2)c(=O)n1-c1ccccc1,0%,0%,0%,5%,12%,0%,16%,0%,0%,0%,–
Cc1ccn2nc(-c3ccc(F)cc3)c(-c3ccncc3)c2c1.Cl [GW457859],0%,0%,0%,0%,0%,2%,0%,14%,0%,15%,–
Cn1ccc2ncnc(Oc3ccc(NC(=O)Nc4cncc(C(F)(F)F)c4)c(Cl)c3)c21,0%,0%,0%,0%,3%,0%,0%,0%,0%,0%,–
